The results in this text go back to the supplement of paper PMC9135407.

The experiment relates to primary human hepatic stellate cells (donor 1). The experiment is described as follows: scaled lipid accumulation score (0 = DMSO-like, 1 = nortriptyline-like); higher = stronger HSC inactivation (lipid re-accumulation), active = hit call of the paper. The conditions noted are these: 48 h.
Setting [1] is: library stock concentration: 1 mM.
Where [2] appears, read: library stock concentration: 10 mM.
The mark [3] stands for this setting: library stock concentration: 6.4 mM.
[4] abbreviates: library stock concentration: 3.33 mM.
Setting [5] is: library stock concentration: 80 uM.
The mark [6] stands for this setting: library stock concentration: 400 uM.
[7] abbreviates: library stock concentration: 2 mM.

SMILES strings stand for the structures. Several values for one entry are separate records, joined by “and”; a condition that tells them apart may be missing. Equal values may be shown once. Where a name gives a salt, the structure may show the parent alone. In all, about 5,800 compounds went through this assay and about 620 (11%) showed activity. The list comes from a sample in which actives are over-represented; it also holds similar structures and randomly drawn compounds. A number with no mark means an inactive call.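 Rule for the calls: active = score above a cut-off or among the top three wells of a plate; in these data no inactive exceeds 0.85.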

Regarding `O=C(O)CCC/C=C\C[C@H]1C(=O)C=C[C@@H]1/C=C/[C@@H](O)COc1ccccc1` [16-phenoxy tetranor Prostaglandin A2], under setting [1], the “scaled lipid accumulation score” value was no more than 0.
Still for that read-out and setting: as for `CCCCCCCCCCCCCCCC(=O)OC[C@H](COP(=O)([O-])OCC[N+](C)(C)C)OC(=O)CCCCCCCC(=O)O`, the figure is no more than 0.
`CC(C)(C)[C@]1(O)CCN2C[C@H]3c4ccccc4CCc4cccc(c43)[C@@H]2C1` [(+)-Butaclamol hydrochloride]: the “scaled lipid accumulation score” value under setting [2] was 0.672.
On to `CC(C)(C)[C@]1(O)CCN2C[C@H]3c4ccccc4CCc4cccc(c43)[C@@H]2C1`, for which, under setting [2], the “scaled lipid accumulation score” value was 0.691.
`CCCCC[C@H](O)/C=C/C=C\CCCCCCCC(=O)O`: under “library stock concentration: 100 uM”, the “scaled lipid accumulation score” value was no more than -0.021.
In the case of `CCCCCC(=O)/C=C/[C@@H]1[C@@H](C/C=C\CCCC(=O)O)[C@@H](O)C[C@H]1O` [15-keto Prostaglandin F2.alpha.], the “scaled lipid accumulation score” value under setting [1] was no more than 0.
In the case of `Clc1ccc2c(c1)C(N1CCNCC1)=Nc1ccccc1O2` [Amoxapine] [listing 1 of 4 here], under setting [3], the “scaled lipid accumulation score” value is 0.886 (active).
Consider `Clc1ccc2c(c1)C(N1CCNCC1)=Nc1ccccc1O2` [Amoxapine] [listing 2 of 4 here], for which the “scaled lipid accumulation score” value is 0.863 (active).
On to `CCN(CC)CCCCN1c2ccccc2Oc2ccc(Cl)cc21` [Akt Inhibitor X], for which the “scaled lipid accumulation score” value under setting [4] is 0.225.
With `Clc1ccc2c(c1)C(N1CCNCC1)=Nc1ccccc1O2` [Amoxapine] [listing 3 of 4 here], the “scaled lipid accumulation score” value under setting [3] was 0.598.
With `CC(=O)NNC(=O)N1Cc2ccccc2Oc2ccc(Cl)cc21`, the “scaled lipid accumulation score” value under setting [2] is ≤ 0 and ≤ -0.006.
Regarding `Clc1ccc2c(c1)C(N1CCNCC1)=Nc1ccccc1O2`, under setting [2], the “scaled lipid accumulation score” value was 0.843.
Consider `Clc1ccc2c(c1)C(N1CCNCC1)=Nc1ccccc1O2` [Amoxapine] [listing 4 of 4 here], for which the “scaled lipid accumulation score” value under setting [2] was 1.05 (active).
Consider `CCN(CC)CCCCN1c2ccccc2Oc2ccc(Cl)cc21` [10-DEBC hydrochloride], for which the “scaled lipid accumulation score” value under setting [2] was 0.5.
Still for that read-out and setting: as for `Nc1ncnc2c1ncn2[C@@H]1O[C@@H]2COP(=O)(O)O[C@H]2[C@H]1O` [Adenosine 3',5'-cyclic monophosphate], the figure is 0.281.
In the case of `NC(C(=O)O)C(O)C(=O)O` (racemic) [DL-threo-beta-hydroxyaspartic acid], the “scaled lipid accumulation score” value under setting [2] is no more than -0.07.
For the molecule `O=C[C@@H]1CCCN1C(=O)[C@@H]1CCCN1C(=O)OCc1ccccc1` [Z-prolyl-prolinal], the “scaled lipid accumulation score” value (library stock concentration: 15.1 mM) was 0.107.
Turning to `CO/N=C(\C(=O)N[C@@H]1C(=O)N2C(C(=O)O)=C(CSC(=O)c3ccco3)CS[C@H]12)c1csc(N)n1` [Ceftiofur HCl], the “scaled lipid accumulation score” value reads like this: under setting [4], 0.015; under setting [2], no more than 0.
In the case of `CO/N=C(\C(=O)N[C@@H]1C(=O)N2C(C(=O)O)=C(CSC(=O)c3ccco3)CS[C@H]12)c1csc(N)n1`, the “scaled lipid accumulation score” value under setting [2] was no more than 0.
Same read-out and setting: as for `CC[C@H]1OC(=O)[C@H](C)[C@@H](O[C@H]2C[C@@](C)(OC)[C@@H](O)[C@H](C)O2)[C@H](C)[C@@H](O[C@@H]2O[C@H](C)C[C@H](NC)[C@H]2O)[C@](C)(O)C[C@@H](C)CN(C)[C@H](C)[C@@H](O)[C@]1(C)O`, the figure is 0.363.
`Cc1ccc2c(c1)C(=O)C1(O)CCN(c3ccccc3)C1=N2` (configuration not stated) [Blebbistatin]: the “scaled lipid accumulation score” value (library stock concentration: 17.1 mM) was 0.072.
Regarding `Cc1ccc2c(c1)C(=O)C1(O)CCN(c3ccccc3)C1=N2` (configuration not stated), the “scaled lipid accumulation score” value was no more than 0 under setting [1] and no more than -0.006 under setting [2].
Consider `CCCCC[C@H](O)/C=C/[C@@H]1[C@@H](C/C=C\CCCCCC(=O)O)[C@@H](O)C[C@H]1O` [1a,1b-dihomo Prostaglandin F2.alpha.], for which the “scaled lipid accumulation score” value under setting [1] was no more than 0.
As for `CCCCC(C)(C)[C@H](O)/C=C/[C@H]1C=CC(=O)[C@@H]1CCCCCCC(=O)O` [16,16-dimethyl Prostaglandin A1], under setting [1], the “scaled lipid accumulation score” value is no more than 0.
Consider `CCCCCCCC/C=C/CCCCCCCC(=O)O` [Elaidic Acid], for which the “scaled lipid accumulation score” value under setting [1] is no more than 0.
For `CNCCC=C1c2ccccc2CCc2ccccc21` [Nortriptyline], the “scaled lipid accumulation score” value under setting [2] is 0.72.
On to `CNCCC=C1c2ccccc2CCc2ccccc21.Cl`, for which the “scaled lipid accumulation score” value under setting [2] is 1.02 (active).
For `C(=C/CCNC)(/c1c(cccc1)CC2)\c3c2cccc3` [Nortriptyline], for the setting “library stock concentration: 7.6 mM”, the “scaled lipid accumulation score” value is 0.971 (active).
With `Cl.C(=C\CCNC)(/c1c(cccc1)CC2)\c3c2cccc3` [Nortriptyline hydrochloride], the “scaled lipid accumulation score” value was 1.13 (active).
Regarding `c1ccc(\C(\c2c3cccc2)=C\CCNC)c(C=C3)c1` [Norcyclobenzaprine], the “scaled lipid accumulation score” value was 1.13 (active).
For the molecule `OCc1ccccc1`, the “scaled lipid accumulation score” value under setting [2] was no more than 0.
Turning to `CC(=O)N[C@@H](Cc1c[nH]c2ccccc12)C(N)=O` [Acetyltryptophanamide], the “scaled lipid accumulation score” value under setting [2] is no more than 0.
With `COc1ccc2c(Oc3ccc(NC(=O)c4c(C)n(CC(C)(C)O)n(-c5ccccc5)c4=O)nc3)ccnc2c1`, the “scaled lipid accumulation score” value is no more than 0 under setting [4] and no more than 0 under setting [2].
Consider `C[C@H](Cc1ccc(O)c(O)c1)[C@@H](C)Cc1ccc(O)c(O)c1`, for which the “scaled lipid accumulation score” value under setting [2] was no more than -0.055.
Turning to `COCCCN1CCC(NC(=O)c2cc(Cl)c(N)c3c2OCC3)CC1` [Prucalopride Succinat], the “scaled lipid accumulation score” value by setting is: under setting [4], 0.028; under setting [2], 0.03.
In the same order, the values of `COCCCN1CCC(NC(=O)c2cc(Cl)c(N)c3c2OCC3)CC1` [Prucalopride] are no more than 0 and no more than 0.
For `CC1(C)O[C@H]2CC(=O)OC[C@]23[C@H]2CC[C@@]4(C)[C@H](c5ccoc5)OC(=O)[C@H]5O[C@]54[C@]2(C)C(=O)C[C@@H]13` [Limonin], the “scaled lipid accumulation score” value was no more than 0 under setting [4] and 0.008 under setting [2].
For `O=C(O)CCC/C=C/C[C@@H]1[C@@H](CC[C@@H](O)CCc2ccccc2)[C@H](O)C[C@@H]1O` [5-trans Latanoprost (free acid)], the “scaled lipid accumulation score” value under setting [1] is no more than 0.
As for `O=C1O[C@H]([C@@H](O)CO)C([O-])=C1O.[Na+]` [Sodium ascorbate], the “scaled lipid accumulation score” value was no more than 0 under setting [4] and no more than -0.001 under setting [2].
Take `CCCCC[C@H](O)/C=C/[C@H]1C(=O)C[C@H](O)[C@@H]1C/C=C\CCCC(=O)OCC(O)CO` (some centres not stated) [Prostaglandin D2-1-glyceryl ester]: under setting [1], the “scaled lipid accumulation score” value is no more than 0.
In the case of `CN1C(=O)C(Cc2c[nH]c3ccccc23)NC1=S` (configuration not stated) [Necrostatin-1], the “scaled lipid accumulation score” value is, setting by setting: under setting [5], 0.008; under setting [6], no more than 0; under setting [7], no more than 0; under setting [4], ≤ -0.009 and ≤ 0; under setting [2], ≤ 0 and 0.03.
As to `CCCc1c(OCCCCc2nnn[nH]2)ccc(C(C)=O)c1O`, the “scaled lipid accumulation score” value was ≤ 0 and ≤ -0.021 under setting [1]; 0.011 under setting [2].
Consider `COc1cc2c(cc1OC)-c1c/c(=N\c3c(C)cc(C)cc3C)n(C)c(=O)n1CC2` [Trequinsin], for which the “scaled lipid accumulation score” value (library stock concentration: 4.9 mM) is 0.164 and the “scaled lipid accumulation score” value (library stock concentration: 12.3 mM) is 0.244.
As to `COc1cc2c(cc1OC)-c1c/c(=N\c3c(C)cc(C)cc3C)n(C)c(=O)n1CC2` [Trequinsin hydrochloride], under setting [2], the “scaled lipid accumulation score” value was 0.494 and 0.174.
On the same count and under the same terms, as for `C#CC(N)CCC(=O)O` (configuration not stated) [gamma-Acetylinic GABA], the figure is 0.037.
The same measure, in the same setting: as for `C1CCC2(CC1)CCNCC2` [4,4-Pentamethylenepiperidine hydrochloride], the figure is 0.028.
As to `CCCCCCCCCCCCCCCCCCCCCC(=O)NCCS(=O)(=O)O` [N-Docosanoyl Taurine], the “scaled lipid accumulation score” value under setting [1] was no more than 0.
Turning to `C(=C/CCNC)(/c1c2cccc1)\c3c(cccc3)CC2.Cl` [Nortriptyline hydrochloride], the “scaled lipid accumulation score” value under setting [2] was 1.04 (active).
For the molecule `N[C@H]1CCN(O)C1=O`, under setting [2], the “scaled lipid accumulation score” value is no more than 0.
Consider `NCc1cccc2ccncc12` [8-Isoquinoline methanamine (hydrochloride)], for which the “scaled lipid accumulation score” value under setting [1] was 0.003.
With `CCCCCCNC(=O)Nc1ccc(S(=O)(=O)Nc2ccc(CCNC[C@H](O)COc3ccc(O)cc3)cc2)cc1`, the “scaled lipid accumulation score” value under setting [2] was 0.462.
For `O=C(O)CCCCCC[C@H]1C(=O)C[C@@H](O)[C@@H]1/C=C/[C@@H](O)Cc1ccccc1` [16-phenyl tetranor Prostaglandin E1], under setting [1], the “scaled lipid accumulation score” value is 0.017.
Turning to `CCCCCCCCCCCCCCCC(=O)OC[C@H](COP(=O)([O-])OCC[N+](C)(C)C)OC(=O)CCCC(=O)/C=C/C(=O)O`, the “scaled lipid accumulation score” value under setting [1] was 0.034.
Consider `O=C1C(Cl)=C(N2CCOCC2)C(=O)N1c1ccc(Cl)c(Cl)c1`, for which the “scaled lipid accumulation score” value under setting [4] was no more than -0.009 and the “scaled lipid accumulation score” value under setting [2] was no more than 0.
On to `COCC(=O)NC/C=C/c1ccc2ncnc(Nc3ccc(Oc4ccc(C)nc4)c(C)c3)c2c1` [listing 1 of 2 here], for which the “scaled lipid accumulation score” value is no more than 0 under setting [5]; ≤ 0 and ≤ -0.005 under setting [6]; ≤ 0 and ≤ -0.005 under setting [7]; 0.108 under setting [2].
Turning to `COc1ccc(Nc2ncnc3ccc(OC)cc23)cc1` [MPMQ hydrochloride], the “scaled lipid accumulation score” value under setting [2] is 0.051.
As for `COCC(=O)NC/C=C/c1ccc2ncnc(Nc3ccc(Oc4ccc(C)nc4)c(C)c3)c2c1` [listing 2 of 2 here], under setting [2], the “scaled lipid accumulation score” value was 1.46 (active).
Consider `NC1=NCCN1CC(=O)O` [Cyclocreatine], for which the “scaled lipid accumulation score” value under setting [2] is no more than 0.
On to `CCCCCCCCCCCCCCCC(=O)NCCS(=O)(=O)O` [N-Palmitoyl Taurine], for which, under setting [1], the “scaled lipid accumulation score” value is no more than 0.
As for `CCCS(=O)(=O)Nc1ccc(F)c(C(=O)c2c[nH]c3ncc(Cl)cc23)c1F` [listing 1 of 2 here], the “scaled lipid accumulation score” value is no more than 0 under setting [5]; ≤ 0 and 0.028 under setting [6]; ≤ 0 and 0.042 under setting [7]; no more than 0 under setting [4]; no more than 0 under setting [2].
For `CCCS(=O)(=O)Nc1ccc(F)c(C(=O)c2c[nH]c3ncc(Cl)cc23)c1F` [listing 2 of 2 here], the “scaled lipid accumulation score” value under setting [2] was 1.16 (active).
Turning to `CCCS(=O)(=O)Nc1ccc(F)c(C(=O)c2c[nH]c3ncc(-c4ccc(Cl)cc4)cc23)c1F` [Vemurafenib (PLX4032, RG7204)], the “scaled lipid accumulation score” value under setting [4] was no more than 0 and the “scaled lipid accumulation score” value under setting [2] was no more than 0.
In the case of `Cc1noc(-c2ccc(CSCCC(=O)O)cc2)c1NC(=O)OC(C)c1ccccc1Cl` (configuration not stated), the “scaled lipid accumulation score” value is 0.003 under setting [4] and no more than 0 under setting [2].
For the molecule `CCCCCCCOC(=O)Cc1c(C)n(C(=O)c2ccc(Cl)cc2)c2ccc(OC)cc12` [Indomethacin heptyl ester], under setting [1], the “scaled lipid accumulation score” value was 0.015.
